Bioassay records deposited in PubChem by National Center for Advancing Translational Sciences (NCATS).
Pol kappa inh-1: blocks human DNA polymerase kappa activity | purified Pol kappa, fluorescent DNA synthesis assay, 10 min | Potency, µM (doses to about 107 µM), for inactives: at the top dose activity, negative = inhibition, most hits filed as inhibitors | 400,000 tested, 0.53% active | AID 588579; also: potency is read from the fitted curve at half-maximal effect; % is scaled to controls: 0 for no effect and ±100 for the full control effect
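10 nM Pol kappa preincubated 15 min at room temperature with compounds, then reaction started with substrate at 50 nM final. Fluorescence read kinetically at 0 and 10 min; buffer-only wells served as negative control.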
POLB inh: DNA polymerase beta (human) inhibition | P06746 | Pol beta primer extension/strand displacement, fluorescence kinetic | Potency, µM (doses to about 114 µM), for inactives: at the top dose activity change, negative = inhibition, actives largely listed as inhibitors | 340,000 tested, 1.3% active; also: potency is read from the fitted curve at half-maximal effect; % is scaled to controls: 0 for no effect and ±100 for the full control effect
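Values derive from four-parameter Hill fits of normalized kinetic data: reads at 0 and 10 min following addition of 50 nM substrate to 10 nM Pol beta preincubated 15 min with compound.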
Pol eta inh-1: inhibitors of human DNA polymerase eta. Q9Y253. 390,000 tested, 1.2% active. Potency, µM (titrated, usually from 114 µM), for inactives: at the highest dose activity change, negative = inhibition, usual class: inhibitors. recombinant Pol eta, fluorescent DNA replication assay; also: potency is read from the fitted curve at half-maximal effect; % is scaled to controls: 0 for no effect and ±100 for the full control effect
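Pol eta at 10 nM preincubated with compounds 15 min at room temperature; reaction started with fluorescent substrate (50 nM final) and read kinetically at 0 and 10 min.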
WRN inhibitor: inhibitors of human WRN helicase; Q14191; WRN helicase unwinding, fluorescent forked duplex, kinetic; Potency, µM (highest dose often 114 µM), inactives show at the highest dose activity change, negative = inhibition, most hits filed as inhibitors; 360,000 tested, 0.46% active; also: potency is read from the fitted curve at half-maximal effect; % is scaled to controls: 0 for no effect and ±100 for the full control effect; nearly all actives have a fitted effect of over 55% in size
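Fluorescence dequenching readout, ex 525 nm/em 598 nm, kinetic mode: forked duplex DNA (100 nM final) with adjacent fluorophore and quencher unwound by WRN (20 nM final) with 2 mM ATP. Compound preincubation 15 min, room temperature.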
PI5P4Ka inh: inhibitors of human PI5P4K alpha | max response, % | PI5P4Kalpha enzyme, ADP-Glo luminescence, 60 min; active compounds read low | 330,000 tested, 1.2% active | AID 652105; active = max response of -50% or lower; inconclusive = between -30% and -50%; inactive = -30% or higher; also: value at the top dose of about 77 µM; % is scaled to controls: 0 for no effect and ±100 for the full control effect
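Single end-point luminescence (ADP-Glo) quantified ADP from PI5P4Kalpha turnover; ATP 5 microM final, 1 h at RT, 0.1% CHAPS and 0.28 mM EGTA in HEPES pH 7.4.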
Pol iota inh: inhibitors of human DNA polymerase iota; Q9UNA4; Pol iota fluorescent replication assay, 10 min; Potency, µM (top dose mostly 115 µM), for the others: top-dose activity, negative = inhibition, usual class: inhibitors; 390,000 tested, 1% active; also: potency is read from the fitted curve at half-maximal effect
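Fluorescent replication assay read twice, at 0 min and 10 min after adding 50 nM (final) substrate. Enzyme (10 nM) and compounds were first incubated 15 min at room temperature; enzyme-free buffer wells were negative controls.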
Pol kappa inh-2: confirmation of human DNA polymerase kappa inhibitors; Potency, µM, hits mostly inhibitors; shares compounds with Pol eta inh-1; AID 720501; purified Pol-kappa, fluorescent strand-displacement substrate; 920 tested, 76% active; also: potency is read from the fitted curve at half-maximal effect
Pol eta inh-2: Pol eta (human) inhibition, cherry-pick confirmation; shares compounds with Pol eta inh-1; Pol eta primer extension, TAMRA/BHQ fluorescence, 10 min; Potency, µM, usual class: inhibitors; 2,600 tested, 64% active; AID 720502; also: potency is read from the fitted curve at half-maximal effect
An asterisk follows results filed as active; u = inconclusive; x = no result given; [ ] = another dose, or the depositor's remark. Only some compounds are listed: those with a hit (about 2.8% of all), similar ones and a draw of the others. Unless noted, calls follow the shape of the dose curve; as a rule, active = well fitted curve in the direction sought with a large enough effect; inconclusive = small, poorly fitted or top-dose-only effect, or another doubt; inactive = no such curve, though single readings can be large; an effect the other way counts as inactive or inconclusive.

SMILES | Pol kappa inh-1 | POLB inh | Pol eta inh-1 | WRN inhibitor | PI5P4Ka inh | Pol iota inh | Pol eta inh-2 | others
CC(C)C1Nc2ccc(C(=O)O)cc2C2C=CCC21 (stereo unspecified) | u | 13µM* | 20µM* | 50µM* | u | u | 27*
O=[N+]([O-])c1cccc(S(=O)(=O)NCC2CC3CCC2C3)c1 (stereo unspecified) | -1% | 2% | -21% | -3% | -5 | 137% | x
S=c1[nH]nc(-c2cc(-c3ccccc3)n[nH]2)n1/N=C/C(Br)=C/c1ccccc1 | -32% | 13µM* | 50µM* | 45µM* | u | 22µM* | x | Pol kappa inh-2=67*
CC(C)(C)c1ccc(C(=O)O/N=C(\N)c2ccccn2)cc1 | -7% | 5% | -23% | 2% | -4 | 54% | x
CCOc1cc(C2C(C#N)=C(N)OC3=C2C(=O)CC(C)(C)C3)cc([N+](=O)[O-])c1O (stereo unspecified) | -9% | 37% | 4% | -2% | 3 | 0% | x
Cc1ccc(N2CC(C(=O)Nc3cccc(C(=O)NC4CC4)c3)CC2=O)cc1 (stereo unspecified) | 0% | x | 35µM* | -12% | -4 | u | x | Pol kappa inh-2=u
O=C(O)c1ccc(Cn2cc(/C=C\[N+](=O)[O-])c3ccccc32)o1 | u | u | 22µM* | u | -8 | 8.9µM* | 76*
CC(C)CC1=NN2C(=N)/C(=C\c3coc4ccccc4c3=O)C(=O)N=C2S1 | u | 20µM* | 20µM* | u | -53* | u | 76*
O=C(NCCc1ccc(Cl)cc1)C(=O)NCC(c1ccco1)S(=O)(=O)c1ccc(Cl)cc1 (stereo unspecified) | 0%[60.1 µM] | -22% | -15% | x | x | 6% | x
O=C1CSC(=S)N1N=Cc1ccc(Cl)s1 | u | x | u | 20µM* | -55* | 14µM* | 54* | Pol kappa inh-2=17*
CCCCn1c(N)c(N(CCC(C)C)C(=O)CCN2C(=O)C3CC=CCC3C2=O)c(=O)[nH]c1=O (stereo unspecified) | -8% | x | -3% | -2% | 10 | 8% | x
COc1ccc2[nH]c(=O)c(CN(CCO)S(=O)(=O)c3ccc(C)cc3)cc2c1 | -21% | -5% | -20% | -6% | -2 | 21% | x
CCOC(=O)c1c2ccccc2[n+]([O-])n1CCO | -10% | x | -7% | 6% | 3 | u | x
O=C(O)c1c(C(=O)O)c(-c2ccc(Cl)c(Cl)c2)n2c1CSC2 | -45% | u | 50µM* | -17%[11.6 µM] | -29 | u | x | Pol kappa inh-2=38*
NC1=NC(=O)/C(=C/c2cn(CCC(=O)O)nc2-c2ccc(F)cc2)S1 | -16% | 24% | u | -21% | -21 | 7% | x
O=C(COC(=O)c1ccc(Br)o1)Nc1ccc(F)cc1[N+](=O)[O-] | -4% | x | -11% | -3% | 1 | 25% | x
CN(C)C(=O)C12CCC(C)(c3nc4ccccc4nc31)C2(C)C (stereo unspecified) | -19% | 12% | -5% | -9% | x | 13% | x
COc1ccc2occ(CC(=O)Nc3ccc(S(=O)(=O)Nc4nc(C)cc(C)n4)cc3)c2c1 | u | 28µM* | 25µM* | x | x | 79µM* | u | Pol kappa inh-2=42*
CNc1c(NS(=O)(=O)c2ccc3c(c2)CCCC3)c(=O)oc2ccccc12 | -2% | 1% | -3% | 11% | 5 | 21% | x
O=S(=O)(Nc1nc2c(s1)CCCC2)c1ccc2ccccc2c1 | -8% | 1% | -13% | -9% | -11 | -5% | x
CN(C(=O)c1cccc(NC(=O)Cc2ccc(NC(=O)C3CCCN(C(=O)C4CCC4)C3)cc2)c1)C1CCC1 (stereo unspecified) | -1% | x | -7% | -4% | -2 | 21% | x
NNC(=O)c1cc(NS(=O)(=O)c2cccs2)cc(NS(=O)(=O)c2cccs2)c1 | u | x | 20µM* | -3%[11.6 µM] | u | 40µM* | u
CCCOc1ccc(Cc2nn3c(=O)/c(=C/c4ccco4)sc3nc2=O)cc1 | 8.9µM* | 25µM* | 25µM* | 56µM* | u | 6.3µM* | u
